# Laboratory results: PubChem BioAssay
# Activity calls are given as the source filed them. Unless noted, no rule for the calls is given here.
# What was measured:
# [1] = resazurin metabolic signal in HepG2 cells – cell-based, resazurin fluorescence, 24 h, PK04 Diversity Set, profiling panel (AID 1172); settings: HepG2 viability, higher = more signal; also: test concentration not given here
# [2] = budding yeast growth changes without added modifier – OD600, strain BY4716, 24 h, basal condition, primary screen (AID 1173); settings: S. cerevisiae BY4716 growth, OD600, 24 h; higher = more signal, called active from +8 up or from −8 down
# [3] = viability profiling in MM1S myeloma cells – cell-based, resazurin fluorescence, basal, 24 h, PK04 Diversity Set, profiling panel (AID 1174); settings: higher = more signal, called active from +8 up or from −8 down;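 also: MM1S multiple myeloma cell line; test concentration not given here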
# [4] = target: Dihydroorotate dehydrogenase (quinone), mitochondrial (Plasmodium falciparum (isolate 3D7)) (UniProt Q08210); test: inhibition of P. falciparum DHODH – biochemical, C-terminal His tag, absorbance 600 nm, primary screen (AID 1175); settings: PfDHODH enzyme, DCIP absorbance 600 nm; higher = more signal, called active from +8 up or from −8 down;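 also: recombinant parasite enzyme with a five histidine tag at its C terminus; test concentration not given here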
# Dihydroorotate dehydrogenase (quinone), mitochondrial (Plasmodium falciparum (isolate 3D7)), sequence (Q08210 whole entry, looked up): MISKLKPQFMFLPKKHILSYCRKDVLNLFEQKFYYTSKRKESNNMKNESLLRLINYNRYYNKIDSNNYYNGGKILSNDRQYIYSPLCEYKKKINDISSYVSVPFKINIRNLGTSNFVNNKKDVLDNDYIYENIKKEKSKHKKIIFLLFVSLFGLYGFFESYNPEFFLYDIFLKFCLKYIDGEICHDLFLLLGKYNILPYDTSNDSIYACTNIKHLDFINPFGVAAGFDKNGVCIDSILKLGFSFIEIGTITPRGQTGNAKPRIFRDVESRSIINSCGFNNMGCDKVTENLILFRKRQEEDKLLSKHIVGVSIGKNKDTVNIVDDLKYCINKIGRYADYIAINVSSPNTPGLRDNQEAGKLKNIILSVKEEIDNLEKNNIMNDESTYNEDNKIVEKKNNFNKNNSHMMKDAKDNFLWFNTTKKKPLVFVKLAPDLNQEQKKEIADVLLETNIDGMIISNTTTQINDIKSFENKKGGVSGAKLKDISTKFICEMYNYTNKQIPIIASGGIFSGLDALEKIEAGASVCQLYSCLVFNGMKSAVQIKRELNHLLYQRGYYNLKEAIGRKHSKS
# [5] = inhibition of PAO1 biofilm formation – strain PAO1, LB-PBS medium, absorbance 600 nm, primary screen (AID 1176); also: test concentration not given here; settings: P. aeruginosa PAO1 growth/biofilm, A600, 12 h; higher = more signal
# [6] = growth modulation of vineyard yeast isolate – strain RM11-1a, OD600, basal, 24 h, primary screen (AID 1177);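 also: cultures grown under basal conditions with no added stressor; test concentration not given here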; settings: S. cerevisiae RM11-1a growth, OD600, 24 h; higher = more signal, called active from +8 up or from −8 down
# [7] = growth of efflux-deficient E. coli DRC39 – strain DRC39, OD650, 24 h, E. coli filamentation inducers, primary screen (AID 1178);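 also: growth measured as culture turbidity by optical density at 650 nm; test concentration not given here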; settings: E. coli DRC39 acrAB, higher = more signal, called active from +8 up or from −8 down
# [8] = growth of efflux-deficient E. coli DRC39 – strain DRC39, OD650, 48 h, E. coli filamentation inducers, primary screen (AID 1179);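 also: screen aims at cell division blockers that make cells filament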; settings: E. coli DRC39 delta-acrAB growth, higher = more signal, called active from +8 up or from −8 down
# [9] = viability profiling in RPMI8226 myeloma cells – cell-based, resazurin fluorescence, basal, 24 h, PK04 Diversity Set, profiling panel (AID 1180); settings: higher = more signal;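 also: RPMI8826 multiple myeloma cell line at 5000 cells per well; test concentration not given here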
# [10] = target: E3 ubiquitin-protein ligase XIAP (Homo sapiens) (UniProt P98170); test: small molecules binding XIAP protein – biophysical, small-molecule microarray, fluorescence 635 nm, primary screen (AID 1181); settings: higher = more signal;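 also: score merges 667 nm emission and signal to noise over triplicate slides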
# E3 ubiquitin-protein ligase XIAP (Homo sapiens), sequence (P98170 whole entry, looked up): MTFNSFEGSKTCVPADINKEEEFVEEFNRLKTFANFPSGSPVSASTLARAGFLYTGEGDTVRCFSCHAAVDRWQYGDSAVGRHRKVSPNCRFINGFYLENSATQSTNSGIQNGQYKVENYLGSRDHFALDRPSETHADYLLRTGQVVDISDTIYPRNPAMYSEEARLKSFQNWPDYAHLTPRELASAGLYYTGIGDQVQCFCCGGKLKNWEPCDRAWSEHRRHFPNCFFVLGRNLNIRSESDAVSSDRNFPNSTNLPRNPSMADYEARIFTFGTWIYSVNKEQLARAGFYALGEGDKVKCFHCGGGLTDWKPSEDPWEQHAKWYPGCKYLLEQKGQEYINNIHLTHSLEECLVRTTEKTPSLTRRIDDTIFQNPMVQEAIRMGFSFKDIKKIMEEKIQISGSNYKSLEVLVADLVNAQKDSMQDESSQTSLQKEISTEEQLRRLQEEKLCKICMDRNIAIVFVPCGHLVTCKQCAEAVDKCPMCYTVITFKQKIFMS
Compound,z-score [1],z-score [2],z-score [3],composite z-score [4],z-score [5],z-score [6],z-score [7],z-score [8],z-score [9],composite z-score [10]
CCN(CC)c1ccc(N2CC=CC34O[C@@H]5/C=C\CCC(C)OC(=O)C5[C@H]3C(=O)N(CCCO)[C@@H]4C2=O)cc1 (stereo not given in full),-0.649,1.09 (inactive),0.267 (inactive),0.424 (inactive),-0.745 (inactive),1.21 (inactive),0.692 (inactive),0.562 (inactive),0.47,-0.0243
CCN1C(=O)[C@H]2[C@H]3[C@H](O)C=CC(=O)[C@@H]3CC[C@H]2C1=O,0.384,-0.067 (inactive),0.442 (inactive),-0.28 (inactive),-0.519 (inactive),0.197 (inactive),0.484 (inactive),0.205 (inactive),-0.194,-0.133
CC(=O)OC[C@H]1O[C@H](CCON=C(C)CCC(=O)OC[C@H]2O[C@H](C#Cc3ccccc3)C=C[C@@H]2Oc2ccc(C)cc2)C=C[C@@H]1OC(C)=O,-0.508,0.511 (inactive),-0.795 (inactive),-0.84 (inactive),0.405 (inactive),0.661 (inactive),0.674 (inactive),0.59 (inactive),-0.31,-0.241
COC(=O)C1(C)C=C2C(=C(c3ccccc3)C(=O)C2C)CN1 (stereo not given),-1.44,0.558 (inactive),-1.71 (inactive),-0.784 (inactive),1.38 (inactive),0.376 (inactive),-0.632 (inactive),-0.348 (inactive),-2.05,0.359
[N-]=[N+]=NCc1ccccc1[C@@H]1OC(c2ccc(OCCCO)cc2)=N[C@]1(Cc1ccccc1)C(=O)N1CCOCC1,-0.85,-0.833 (inactive),-1.15 (inactive),-0.0859 (inactive),-0.208 (inactive),0.165 (inactive),0.559 (inactive),0.917 (inactive),-0.425,0.113
COC(=O)[C@@]1(Cc2ccccc2)[C@H]2c3cc(C(=O)N4CCCC4)n(Cc4ccccn4)c3C[C@H]2CN1C(=O)c1ccccc1,-1.17,1.32 (inactive),-1.45 (inactive),0.553 (inactive),1.79 (inactive),0.957 (inactive),-0.452 (inactive),-0.551 (inactive),-2.32,0.0737
COC(=O)[C@H](C)NC(=O)CCC1CC(OC(=O)NCc2cccc3ccccc23)CC2(CCCC(COC(=O)NCCc3ccc(Cl)cc3)O2)O1 (stereo not given in full),0.788,-0.0765 (inactive),0.319 (inactive),-0.473 (inactive),-0.61 (inactive),-0.425 (inactive),-0.0798 (inactive),0.687 (inactive),0.413,-0.0718
CC(C)NC(=O)[C@@]1(C)c2ccccc2C(=O)N(Cc2cc(F)cc(C(F)(F)F)c2)[C@H]1c1ccc(CO)cc1,-0.0499,0.118 (inactive),0.0847 (inactive),0.0724 (inactive),0.897 (inactive),-0.0826 (inactive),-0.0821 (inactive),-0.043 (inactive),-0.744,-0.157
COc1ccc([Si](C)(C)[C@H]2[C@H](CC(=O)N3CCC[C@H]3CO)O[C@@]3(C(=O)N(Cc4cccc(N5C(=O)COc6ccccc65)c4)c4ccccc43)[C@@H]2C)cc1,-0.58,-1.16 (inactive),-0.986 (inactive),-3.33 (inactive),1.85 (inactive),-1.74 (inactive),1.21 (inactive),1.32 (inactive),-0.524,-0.0795
CC(CCC(=O)OC[C@H]1O[C@H](C#Cc2ccccc2)C=C[C@@H]1Oc1ccc(C)cc1)=NOC[C@@H](O)COCc1ccco1,-0.501,0.384 (inactive),-1.39 (inactive),-1.24 (inactive),0.277 (inactive),-0.0703 (inactive),0.564 (inactive),0.895 (inactive),0.131,-0.0454
CC(=O)C[C@H](O)[C@@H](NC(=O)OC(C)(C)C)C(C)C,-0.519,-1.33 (inactive),0.481 (inactive),-3.13 (inactive),0.0494 (inactive),-0.407 (inactive),-1.86 (inactive),-1.1 (inactive),-0.228,-0.195
